Tau fluor counter: counter-screen for tau fibril formation inhibitors | Potency, µM (top dose mostly 57.7 µM) | 0.93% of 280,000 active | tau K18 P301L Alexa594 fluorescence, heparin fibrillization; note: nearly all actives have a fitted effect of over 55% in size
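Human tau K18 P301L (15 uM unlabeled, 0.24 uM Alexa 594-labeled) in 100 mM sodium acetate pH 7 with 20 uM heparin, 6 hr at 37 C. ThT 30 uM added, 1 hr ambient; Alexa 594 FP and total fluorescence read at 555/632 nm.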
Tau fibril ThT: blocks human tau fibril formation measured by thioflavin T; P10636; Potency, µM (doses to about 57.4 µM), actives largely listed as inhibitors; AID 1460; recombinant tau K18 P301L, heparin-induced fibrillization, ThT fluorescence; 2.1% of 270,000 active; note: nearly all actives have a fitted effect of over 55% in size
Target sequence (P10636 561-689 P618L limits assumed): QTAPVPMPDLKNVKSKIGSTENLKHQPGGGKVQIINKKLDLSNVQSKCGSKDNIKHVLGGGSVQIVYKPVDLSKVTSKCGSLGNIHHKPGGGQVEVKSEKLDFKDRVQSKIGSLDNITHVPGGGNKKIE
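Aggregation was driven by heparin (20 uM final) acting on recombinant tau […] bearing P301L in 100 mM sodium acetate pH 7; fibrils were detected with Thioflavin T.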
TRb SRC2 PPI: disrupts binding of human TR beta to SRC2. TRbeta-SRC2 peptide binding, fluorescence polarization; receptor liganded with 1 µM T3. Potency, µM (highest dose often 106 µM), most hits filed as inhibitors. 0.065% of 280,000 active. AID 1469; note: nearly all actives have a fitted effect of over 50% in size
Target sequence (P10828 whole entry, looked up): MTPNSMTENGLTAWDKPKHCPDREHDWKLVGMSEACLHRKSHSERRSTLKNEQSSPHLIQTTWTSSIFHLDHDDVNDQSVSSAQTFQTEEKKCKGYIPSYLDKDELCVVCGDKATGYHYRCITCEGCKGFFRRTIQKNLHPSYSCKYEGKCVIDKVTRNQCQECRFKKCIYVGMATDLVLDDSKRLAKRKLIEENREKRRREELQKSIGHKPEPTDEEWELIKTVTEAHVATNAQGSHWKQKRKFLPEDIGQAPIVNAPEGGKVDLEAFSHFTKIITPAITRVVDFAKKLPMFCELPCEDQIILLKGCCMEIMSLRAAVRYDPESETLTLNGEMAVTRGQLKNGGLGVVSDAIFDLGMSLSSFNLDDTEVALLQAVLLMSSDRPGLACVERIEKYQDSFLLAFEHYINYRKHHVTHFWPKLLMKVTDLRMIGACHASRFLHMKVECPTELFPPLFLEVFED
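Quantitative HTS by FP: 0.6 uM TRb LBD, 20 nM labeled SRC2 20-mer, 1 uM T3, 5% DMSO; 5 hr ambient incubation; % activity per concentration and potencies from concentration series.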
RGS12 GoLoco inh: inhibitors of human Gai1-RGS12 GoLoco interaction (red fluorophore); P63096; Gai1:RGS12 GoLoco peptide FP, rhodamine, 10 min; Potency, µM (top dose mostly 61.6 µM), hits mostly inhibitors; 0.44% of 230,000 active; AID 880; active = well fitted inhibition curve with a large enough effect, not every such curve was filed as active; inactive = no such curve, though single readings can be large or run the other way; note: nearly all actives have a fitted effect of over 30% in size
Tau FP inhib: tau fibrillization inhibition (FP) | P10636 | K18 P301L tau heparin fibrillization, Alexa594 FP, 6 h | Potency, µM (highest dose often 57.7 µM), actives largely listed as inhibitors | 0.39% of 280,000 active | AID 1468; note: nearly all actives have a fitted effect of over 55% in size
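Heparin (20 uM) drove fibril formation of recombinant tau K18 P301L, 15 uM unlabeled with 0.24 uM Alexa 594 label, for 6 hr at 37 C in 100 mM sodium acetate pH 7. Fluorescence polarization (555/632 nm) read 1 hr after 30 uM ThT.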
TR SRC2 fluor cs: alters Texas Red total fluorescence, flagging assay interference; TRb/SRC2 Texas Red total fluorescence interference; Potency, µM (doses to about 106 µM); 0.29% of 280,000 active; AID 1479; active = well fitted curve in either direction with a large enough effect; inconclusive = small, poorly fitted or top-dose-only effect
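Human TRb ligand-binding domain at 0.6 uM with 20 nM Texas Red SRC2 peptide in Tris buffer containing 1 uM T3 and 5% DMSO, incubated with compound 5 h at ambient temperature. Total fluorescence (555/632 nm) calculated as parallel + 2 × perpendicular.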
A number is an active result; - = inactive; ? = inconclusive; . = no result given; ! = a repeat was not active; [ ] = another dose, or the depositor's remark. Shown are actives, neighbours in structure and some others; about 3.2% of the full set was active somewhere. Unless noted, calls come from the whole dose curve; as a rule, active = well fitted curve in the direction sought with a large enough effect; inconclusive = small, poorly fitted or top-dose-only effect, or another doubt; inactive = no such curve, though single readings can be large; an effect the other way counts as inactive or inconclusive.

SMILES	Tau fluor counter	Tau fibril ThT	TRb SRC2 PPI	RGS12 GoLoco inh	Tau FP inhib	TR SRC2 fluor cs
Brc1ccccc1	-	-	-	-	-	-
CCOP(=O)(OCC)C1(O)C(=O)Nc2ccccc21 (stereo not drawn)	-	-	-	-	-	-
Oc1cc(O)c2c(c1)OC(c1cc(O)c(O)c(O)c1)C(O)C2 (stereo not drawn)	?	25µM	-	-	?	-
COc1ccc(-c2cnnn2-c2ccc(NC(=O)c3ccc(S(=O)(=O)N(C)C)cc3)cc2)cc1	?	-	-	.	-	-
COCCCNC(=O)c1c(NC(=O)c2ccccc2Cl)n(Cc2ccccc2)c2nc3ccccc3nc12	-	-	-	-	-	-
Cc1nonc1OCCNc1ccc([N+](=O)[O-])c2cccnc12	?	7.1µM	-	-	-	-
N#Cc1cc(I)c(O)c(I)c1	.	.	-	.	.	-
CCN1C(=O)C(=Cc2ccc(C)s2)C(=O)N(CC)C1=S	-	14.1µM	-	-	?	-
O=S1(=O)N(CCN2CC=C(c3c[nH]c4cc(F)ccc34)CC2)c2cccc3c2N1CCC3	8.9µM[quencher]	?	-	-	-	?
CCCOCC(=Nc1ccc(Cl)cc1C(F)(F)F)n1ccnc1	.	.	-	.	.	?
O=c1[nH]c(=S)n(C2CC2)c(O)c1/C=N/Nc1ccccc1	-	11µM	-	-	?	-
CC(C)[C@]1(O)[C@@H](OC(=O)c2ccc[nH]2)[C@]2(O)[C@@]3(C)C[C@@]4(O)O[C@@]5([C@H](O)[C@@H](C)CC[C@]35O)[C@]2(O)[C@]41C	.	.	.	-[14.2 µM]	.	.
CC(=O)O[C@@H]1C[C@@]2(C)C(c3ccoc3)C[C@H]3O[C@]32[C@]2(C)C(=O)C(O)=C3C(C)(C)C(=O)C=C[C@]3(C)C12 (stereo partly drawn)	-	25.1µM	-	-	?	-
COc1cc(C=C2C(=O)NC(=O)NC2=O)ccc1O	-	?	-	-	-	-
COc1cccc(-n2c(=S)[nH]c3ccccc3c2=O)c1	-	-	-	-	-	-
CCc1ccc(OCC(=O)N2CCN(CCc3ccncc3)CC2)cc1	-	-	-	.	-	708µM[quencher]
COc1cccc2c1cc([N+](=O)[O-])c1c(C(=O)O)cc3c(c12)OCO3	?	14µM	-	-	-	-
O=c1[nH]c(=O)n(CCC2=CCCCC2)c(O)c1/C=N/Nc1cccc2ccccc12	?	18µM	-	-	?	-
CCCSP(=O)(OCC)Oc1ccc(Br)cc1Cl (stereo not drawn)	.	.	-	.	.	-
C#CCC1=C(C)[C@H](OC(=O)[C@H]2[C@H](C=C(C)C)C2(C)C)CC1=O	.	.	-	.	.	-
CCN1C(=O)C(=Cc2cc(C)n(C3CC3)c2C)C(=O)N(CC)C1=S	-	?	-	-	-	-
O=S(=O)(O)C(F)(F)C(F)(F)C(F)(F)C(F)(F)C(F)(F)C(F)(F)F	.	.	-	.	.	-
O=c1[nH]c(=S)[nH]c(O)c1N=Nc1cccc(S(=O)(=O)N2CCOCC2)c1	-	?	-	-	-	-
Oc1ccc(/C=N/NP(=S)(c2ccccc2)c2ccccc2)cc1	13µM[quencher]	?	-	-	?	-
COCCNC(=O)c1c(NC(=O)c2ccco2)n(Cc2ccccc2)c2nc3ccccc3nc12	?	14µM	-	-	?	-
SMILES	Tau fluor counter	Tau fibril ThT	TRb SRC2 PPI	RGS12 GoLoco inh	Tau FP inhib	TR SRC2 fluor cs
O=C(NC(=O)c1c(F)cccc1F)Nc1cc(Cl)c(OC(F)(F)C(F)C(F)(F)F)c(Cl)c1F (stereo not drawn)	.	.	-	.	.	-
O=C(CCN1CC2CCC(CC2)C1)c1cccs1	.	.	.	-[14.2 µM]	.	.
ClCc1ccccc1Cl	.	.	-	.	.	-
COc1cc(/C=N/NP(=S)(c2ccccc2)c2ccccc2)ccc1O	14µM[quencher]	?	-	-	-	-
Cn1cccc1/C=C1/C(=O)NC(=O)N(Cc2ccc(F)cc2)C1=O	.	.	-	-	.	-
O=C(O)c1cc[c]([Hg][S]c2ncnc3nc[nH]c23)cc1	.	.	.	0.63µM	.	.
CN(C)C1C(=O)C(C(N)=O)=C(O)[C@@]2(O)C(=O)C3=C(O)c4c(O)cccc4[C@@](C)(O)C3[C@H](O)C12 (stereo partly drawn)	?	7.1µM	-	-	?	?
Cn1c(O)c(N=Nc2cccc(S(=O)(=O)N3CCOCC3)c2)c(=O)n(C)c1=O	-	-	-	-	-	-
Brc1ccc(Br)cc1	.	.	-	.	.	-
COc1ccc2c(c1)/C(=C/c1cnc[nH]1)C(=O)N2	-	14µM	-	-	-	-
CCN(CC)S(=O)(=O)c1cccc(N=Nc2c(O)n(CC)c(=S)n(CC)c2=O)c1	?	15.8µM	-	-	-	-
C/C1=C/C(=O)O[C@@H]2C[C@@H](CC[C@H](C)/C=C\CC1)O[C@@](O)(C1CSC(=O)N1)C2 (stereo partly drawn)	.	.	-	.	.	-
Cn1cccc1/C=C1/C(=O)NC(=S)N(Cc2ccc(F)cc2)C1=O	11µM[quencher]	.	-	-	35µM	-
Cc1ccc(-n2c(O)c(/C=C3/C(c4ccccc4)=Nc4ccccc43)c(=O)[nH]c2=O)cc1	?	13µM	-	.	?	-
COc1ccc(N=Nc2c(O)[nH]c(=S)[nH]c2=O)cc1	-	2.8µM	-	-	-	-
CC1(C)[C@H](C=C(Cl)Cl)[C@H]1C(=O)O[C@H](C#N)c1ccc(F)c(Oc2ccccc2)c1	.	.	-	.	.	-
Cc1[nH]n(-c2ccccc2)c(=O)c1C(c1ccc([N+](=O)[O-])cc1)c1c(C)[nH]n(-c2ccccc2)c1=O	-	-	-	-	-	0.35µM[quencher]
O=c1[nH]c(=S)[nH]c(O)c1N=Nc1ccc2c(c1)OCO2	-	3.98µM	-	-	-	-
Cc1ccc(OCC(=O)N2CCN(CCc3ccncc3)CC2)cc1	-	-	-	.	-	-
CCCCC(CC)C(=O)Cl (stereo not drawn)	.	.	-	.	.	-
Cc1cccc(N2C(=O)NC(=O)/C(=C/c3cc4c(cc3[N+](=O)[O-])OCO4)C2=O)c1	-	?	-	-	-	-
C/C=C/C/C=C/CCC(=O)[C@H]1O[C@H]1C(N)=O	-	?	?	-	?	-
C=CCc1cc(OC)c2c(c1)OCO2	.	.	-	-	.	-
Cc1ccc(NC(=O)Cn2cc(C(=O)c3ccccc3)c3ccccc32)cc1	?	-	-	.	-	0.025µM[quencher]
CC(=O)OC1C[C@@]2(C)C(c3ccoc3)C[C@H]3O[C@@]32[C@@]2(C)C(=O)C(O)=C3C(C)(C)C(=O)C=C[C@]3(C)C12 (stereo partly drawn)	-	8.91µM	-	-	?	-
c1ccc2c(c1)[nH]c1cnccc12	-	-	-	-	-	-
CCN(CC)C(=O)SCc1ccc(Cl)cc1	.	.	-	.	.	-
O=C(O[C@@H]1Cc2c(O)cc(O)cc2O[C@@H]1c1cc(O)c(O)c(O)c1)c1cc(O)c(O)c(O)c1	14µM[quencher]	13µM	-	-	?	-
